Most compounds without a hit are left out; they make up all but 2.8% or so of the library.
SENP8 block-1 = human SENP8 protease inhibitors, primary screen, biochemical, fluorescence, Nedd8 protein substrate, uHTS. Sentrin-specific protease 8 (Homo sapiens), Q96LD8. recombinant SENP8. inhibition, % at 20 µM. 360,000 tested, 0.64% active; in the data active = inhibition mostly above about 40%, no sharp cut-off; inactive = mostly below about 27%
SENP6 inh = SENP6 protease inhibitors, primary screen, biochemical, luminescence, uHTS; Sentrin-specific protease 6 (Homo sapiens), Q9GZR1; Recombinant SENP6 catalytic domain, aminoluciferin luminescence; inhibition, % at 10 µM; 330,000 tested, 1.8% active; AID 2599, 2010;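 active = inhibition above about 50% at the single tested dose, limit read from the data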
Target sequence (Q9GZR1 628-1112 limits assumed): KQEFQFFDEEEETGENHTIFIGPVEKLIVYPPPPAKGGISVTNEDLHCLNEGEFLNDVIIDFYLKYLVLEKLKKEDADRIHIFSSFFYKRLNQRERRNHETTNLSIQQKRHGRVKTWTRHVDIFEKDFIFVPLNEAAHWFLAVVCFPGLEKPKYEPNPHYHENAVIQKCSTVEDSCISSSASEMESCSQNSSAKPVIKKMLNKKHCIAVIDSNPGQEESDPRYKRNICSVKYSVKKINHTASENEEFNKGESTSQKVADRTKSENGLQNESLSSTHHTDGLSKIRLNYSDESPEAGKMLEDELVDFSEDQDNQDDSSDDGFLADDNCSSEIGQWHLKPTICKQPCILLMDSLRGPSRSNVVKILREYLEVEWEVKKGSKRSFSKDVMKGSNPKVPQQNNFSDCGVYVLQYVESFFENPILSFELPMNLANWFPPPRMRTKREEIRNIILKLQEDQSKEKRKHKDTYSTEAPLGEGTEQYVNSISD
Platelet DG rel = inhibitors of platelet dense granule secretion, primary screen, cell-based, MLPCN, human platelets. 300,000 tested, 0.22% active. human platelet-rich plasma, SFLLRN dense granule ATP release, luminescence. inhibition, %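 (compounds screened at 7.5 µM in platelet-rich plasma)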;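 active = mean replicate score, as percent of positive control, at or above 50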
SENP7 block = SENP7 protease inhibitors, primary screen, biochemical, luminescence, uHTS; Sentrin-specific protease 7 (Homo sapiens), Q9BQF6; recombinant SENP7, Z-RLRGG-aminoluciferin luminescence, 40 min; inhibition, % at 5 µM; 330,000 tested, 1.5% active; AID 434973, 2010;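 active = inhibition above about 50% at the single test dose, limit read from the data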
SENP8 block-2 = SENP8 protease inhibitors, primary screen, biochemical, luminescence; 330,000 tested, 1.2% active; purified SENP8, Z-RLRGG-aminoluciferin cleavage; inhibition, % at 10 µM; in the data active = inhibition above about 50%
HSP90 refold inh = HSP90 inhibitors, primary screen, cell lysate, luminescence; Rabbit reticulocyte lysate, luciferase refolding luminescence, 3 h; inhibition, % at 5.6 µM; 290,000 tested, 0.91% active; Heat shock protein HSP 90 (rabbit reticulocyte lysate; luciferase refolding);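 active = inhibition above the screen-wide mean plus 3 SD, computed separately per campaign, cut at about 16% in these data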;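 also: inhibitors lower the luminescence because luciferase stays unfolded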
HSP90 confirm = HSP90 inhibitors, confirmation, cell lysate, luminescence; shares compounds with HSP90 refold inh; rabbit reticulocyte lysate, luciferase refolding luminescence, 3 h; inhibition, % at 5.9 µM; 2,300 tested, 64% active; in the data active = inhibition above about 18%
FLuc counter = firefly luciferase inhibitors, HSP90 counter-screen, confirmation, artefact control for HSP90 inhibitor project, biochemical, luminescence, triplicate | purified native firefly luciferase | shares compounds with HSP90 refold inh | 2,300 tested, 48% active | AID 1847, 2009 | inhibition, % at 5.9 µM;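 active = inhibition above the mean inhibition of all tested sample wells plus 3 SD, cut at about 10% in these data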
Numbers stand for hits.

How did CCCCOC(=O)Nc1nnc(CC)s1 do in these assays?
SENP8 block-1: inactive; SENP6 inh: inactive; Platelet DG rel: inactive; SENP7 block: inactive; SENP8 block-2: inactive; HSP90 refold inh: 29; HSP90 confirm: inactive; FLuc counter: inactive

Results for CC1(C(=O)NS(=O)(=O)c2ccc(Cl)cc2)CCN1C(=O)Cc1cccs1 (stereo unspecified) ?
SENP8 block-1: inactive

What do the screens show for `C/C(=N\Nc1nc(C(=O)O)cs1)c1ccccc1`?
SENP6 inh: inactive; Platelet DG rel: inactive; SENP7 block: inactive; SENP8 block-2: inactive; HSP90 refold inh: 29; HSP90 confirm: inactive; FLuc counter: inactive

What do the screens show for `COc1ccccc1Nc1nc(-c2sc(NC(=O)c3ccc([N+](=O)[O-])cc3)nc2C)cs1`?
SENP6 inh: inactive; Platelet DG rel: inactive; SENP7 block: inactive; SENP8 block-2: inactive; HSP90 refold inh: 72.2; HSP90 confirm: 22.6; FLuc counter: inactive

What do the screens show for `CCN1CCN(C(=O)Nc2cc(Cl)ccc2OC)CC1`?
SENP8 block-1: inactive; SENP6 inh: inactive; Platelet DG rel: inactive; SENP7 block: inactive; SENP8 block-2: inactive; HSP90 refold inh: inactive

Results for Cc1nc(N/N=C/c2ccccn2)sc1C ?
HSP90 refold inh: 80.5; HSP90 confirm: 90.1; FLuc counter: 86.4

Results for O=C(O)c1ccc(COc2ccc3ccccc3c2)o1 ?
SENP8 block-1: inactive; SENP6 inh: 89; Platelet DG rel: inactive; SENP7 block: 55; SENP8 block-2: 81; HSP90 refold inh: 67; HSP90 confirm: 75; FLuc counter: 30

What do the screens show for `CCC(C)[C@H](NC(=O)Nc1ccc(C)cc1C)C(=O)O` (stereo partly specified)?
SENP8 block-1: inactive; SENP6 inh: inactive; Platelet DG rel: inactive; SENP7 block: inactive; SENP8 block-2: inactive; HSP90 refold inh: inactive

What do the screens show for `COc1ccc(S(=O)(=O)Cc2ccc(C(=O)NC3CCCCC3)o2)cc1`?
SENP8 block-1: inactive; SENP6 inh: inactive; Platelet DG rel: inactive; SENP7 block: inactive; SENP8 block-2: inactive; HSP90 refold inh: inactive

Results for COC(=O)NCCOC(=O)N(O)c1ccc(Br)cc1 ?
SENP8 block-1: inactive; SENP6 inh: inactive; Platelet DG rel: inactive; SENP7 block: inactive; SENP8 block-2: inactive; HSP90 refold inh: 50; HSP90 confirm: 75; FLuc counter: inactive

How did C=CCOc1cccc(CNc2cccc(C(=O)O)c2)c1 do in these assays?
SENP8 block-1: inactive; SENP6 inh: inactive; Platelet DG rel: inactive; SENP7 block: inactive; SENP8 block-2: inactive; HSP90 refold inh: inactive

How did CCCN(CCC)C(=O)c1oc2ccccc2c1NC(=O)Cc1cccc(OC)c1 do in these assays?
SENP8 block-1: inactive; SENP6 inh: inactive; Platelet DG rel: inactive; SENP7 block: inactive; SENP8 block-2: inactive; HSP90 refold inh: inactive

What do the screens show for `O=C(/C(=C/c1ccccc1)c1ccccc1)N1CCCCC1`?
SENP8 block-1: inactive; SENP6 inh: inactive; Platelet DG rel: inactive; SENP7 block: inactive; SENP8 block-2: inactive; HSP90 refold inh: inactive

Results for CCc1nnc(N/N=C/c2c(C)[nH]c3ccccc23)n1N ?
SENP8 block-1: inactive; SENP6 inh: inactive; Platelet DG rel: inactive; SENP7 block: inactive; SENP8 block-2: inactive; HSP90 refold inh: 75; HSP90 confirm: inactive; FLuc counter: inactive

What do the screens show for `Cc1cccc(OCC(=O)Nc2nnc(-c3ccco3)s2)c1`?
SENP8 block-1: inactive; SENP6 inh: inactive; Platelet DG rel: inactive; SENP7 block: inactive; SENP8 block-2: inactive; HSP90 refold inh: inactive

Results for CC[N+]1(C)CCC(=C2c3ccccc3CC(=O)c3sccc32)CC1 (stereo unspecified) ?
SENP8 block-1: inactive; SENP6 inh: inactive; Platelet DG rel: inactive; SENP7 block: inactive; SENP8 block-2: inactive; HSP90 refold inh: inactive

What do the screens show for `c1cc(-c2cccs2)nc(-c2cccs2)c1`?
SENP8 block-1: inactive; SENP6 inh: inactive; Platelet DG rel: inactive; SENP7 block: inactive; SENP8 block-2: inactive; HSP90 refold inh: inactive

How did Cc1ccc(-c2nc3nc4ccccc4nc3n2Cc2ccco2)cc1 do in these assays?
SENP8 block-1: inactive; SENP6 inh: inactive; SENP7 block: inactive; SENP8 block-2: inactive; HSP90 refold inh: 47.5; HSP90 confirm: 20.4; FLuc counter: inactive

How did O=C(C1CCCN(S(=O)(=O)Cc2ccccc2)C1)N1CCCCC1 (stereo unspecified) do in these assays?
SENP8 block-1: inactive; SENP6 inh: inactive; Platelet DG rel: inactive; SENP7 block: inactive; SENP8 block-2: inactive; HSP90 refold inh: 25; HSP90 confirm: inactive; FLuc counter: inactive

How did O=C1c2ccccc2C(c2nc3ccccc3[nH]2)N1c1ccccn1 (stereo unspecified) do in these assays?
SENP8 block-1: inactive

What do the screens show for `CN(C(=O)CCc1nc2ccccc2c(=O)[nH]1)C1CCS(=O)(=O)C1` (stereo unspecified)?
SENP8 block-1: inactive; SENP6 inh: inactive; SENP7 block: inactive; SENP8 block-2: inactive

How did c1ccc(-c2cc3c(-n4cccc4)ncnc3o2)cc1 do in these assays?
SENP8 block-1: inactive; SENP6 inh: inactive; Platelet DG rel: inactive; SENP7 block: inactive; SENP8 block-2: inactive; HSP90 refold inh: 17; HSP90 confirm: inactive; FLuc counter: inactive

Results for Cc1nc(NC(=O)c2ccccc2)sc1-c1csc(Nc2cccc(F)c2)n1 ?
SENP6 inh: inactive; Platelet DG rel: inactive; SENP7 block: inactive; SENP8 block-2: inactive; HSP90 refold inh: 36.6; HSP90 confirm: 27.8; FLuc counter: inactive

How did COc1nc(C)cc(C)c1S(=O)(=O)c1ccccc1 do in these assays?
SENP8 block-1: inactive; SENP6 inh: inactive; Platelet DG rel: inactive; SENP7 block: inactive; SENP8 block-2: inactive; HSP90 refold inh: 18.1; HSP90 confirm: inactive; FLuc counter: inactive
